Measurements published in ChEMBL document CHEMBL1961873, “Compounds: GSK PKIS; Assays: Nanosyn kinase panel” (2012).

Legend:
[1] = target: T1, Mitogen-activated protein kinase 12 (Homo sapiens) (UniProt P53778); settings: at 1 µM;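 note: values are averaged p38gamma kinase inhibition readings, compounds tested at 1 µM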
T1 sequence (whole entry): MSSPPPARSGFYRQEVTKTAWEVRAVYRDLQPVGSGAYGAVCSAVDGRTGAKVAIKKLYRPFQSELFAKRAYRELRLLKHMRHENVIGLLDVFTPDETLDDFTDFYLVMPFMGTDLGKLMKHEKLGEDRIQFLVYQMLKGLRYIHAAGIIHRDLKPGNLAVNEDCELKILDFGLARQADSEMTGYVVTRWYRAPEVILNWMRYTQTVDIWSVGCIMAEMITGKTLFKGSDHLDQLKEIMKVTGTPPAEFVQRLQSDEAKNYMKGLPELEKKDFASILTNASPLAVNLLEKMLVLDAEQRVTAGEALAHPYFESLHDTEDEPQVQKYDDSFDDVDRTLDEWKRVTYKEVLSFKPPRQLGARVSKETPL

[2] = target: SRSF protein kinase 1 (Homo sapiens) (UniProt Q96SB4); settings: at 0.1 µM
Chain of SRSF protein kinase 1 (Homo sapiens) (Q96SB4 whole entry, canonical isoform): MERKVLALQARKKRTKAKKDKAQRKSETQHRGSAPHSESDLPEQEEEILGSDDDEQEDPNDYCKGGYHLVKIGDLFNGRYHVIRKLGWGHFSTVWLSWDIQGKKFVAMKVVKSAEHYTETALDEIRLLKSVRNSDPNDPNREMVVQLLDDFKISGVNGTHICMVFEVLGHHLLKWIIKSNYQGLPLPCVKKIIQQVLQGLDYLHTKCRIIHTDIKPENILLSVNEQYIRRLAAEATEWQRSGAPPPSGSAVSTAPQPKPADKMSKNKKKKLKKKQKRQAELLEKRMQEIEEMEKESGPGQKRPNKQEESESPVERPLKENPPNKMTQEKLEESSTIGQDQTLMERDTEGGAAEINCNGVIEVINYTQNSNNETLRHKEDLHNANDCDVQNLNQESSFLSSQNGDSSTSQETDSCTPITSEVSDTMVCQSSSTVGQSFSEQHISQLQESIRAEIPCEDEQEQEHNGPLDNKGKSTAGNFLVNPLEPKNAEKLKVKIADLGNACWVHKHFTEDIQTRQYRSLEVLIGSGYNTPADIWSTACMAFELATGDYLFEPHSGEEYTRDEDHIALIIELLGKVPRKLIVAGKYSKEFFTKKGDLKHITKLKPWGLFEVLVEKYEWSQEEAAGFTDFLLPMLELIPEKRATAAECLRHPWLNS

[3] = target: SRSF protein kinase 1 (Homo sapiens) (UniProt Q96SB4); settings: at 1 µM
[4] = target: Phosphatidylinositol 4,5-bisphosphate 3-kinase catalytic subunit alpha isoform (Homo sapiens) (UniProt P42336); settings: at 0.1 µM
Chain of Phosphatidylinositol 4,5-bisphosphate 3-kinase catalytic subunit alpha isoform (Homo sapiens) (P42336 whole entry, canonical isoform): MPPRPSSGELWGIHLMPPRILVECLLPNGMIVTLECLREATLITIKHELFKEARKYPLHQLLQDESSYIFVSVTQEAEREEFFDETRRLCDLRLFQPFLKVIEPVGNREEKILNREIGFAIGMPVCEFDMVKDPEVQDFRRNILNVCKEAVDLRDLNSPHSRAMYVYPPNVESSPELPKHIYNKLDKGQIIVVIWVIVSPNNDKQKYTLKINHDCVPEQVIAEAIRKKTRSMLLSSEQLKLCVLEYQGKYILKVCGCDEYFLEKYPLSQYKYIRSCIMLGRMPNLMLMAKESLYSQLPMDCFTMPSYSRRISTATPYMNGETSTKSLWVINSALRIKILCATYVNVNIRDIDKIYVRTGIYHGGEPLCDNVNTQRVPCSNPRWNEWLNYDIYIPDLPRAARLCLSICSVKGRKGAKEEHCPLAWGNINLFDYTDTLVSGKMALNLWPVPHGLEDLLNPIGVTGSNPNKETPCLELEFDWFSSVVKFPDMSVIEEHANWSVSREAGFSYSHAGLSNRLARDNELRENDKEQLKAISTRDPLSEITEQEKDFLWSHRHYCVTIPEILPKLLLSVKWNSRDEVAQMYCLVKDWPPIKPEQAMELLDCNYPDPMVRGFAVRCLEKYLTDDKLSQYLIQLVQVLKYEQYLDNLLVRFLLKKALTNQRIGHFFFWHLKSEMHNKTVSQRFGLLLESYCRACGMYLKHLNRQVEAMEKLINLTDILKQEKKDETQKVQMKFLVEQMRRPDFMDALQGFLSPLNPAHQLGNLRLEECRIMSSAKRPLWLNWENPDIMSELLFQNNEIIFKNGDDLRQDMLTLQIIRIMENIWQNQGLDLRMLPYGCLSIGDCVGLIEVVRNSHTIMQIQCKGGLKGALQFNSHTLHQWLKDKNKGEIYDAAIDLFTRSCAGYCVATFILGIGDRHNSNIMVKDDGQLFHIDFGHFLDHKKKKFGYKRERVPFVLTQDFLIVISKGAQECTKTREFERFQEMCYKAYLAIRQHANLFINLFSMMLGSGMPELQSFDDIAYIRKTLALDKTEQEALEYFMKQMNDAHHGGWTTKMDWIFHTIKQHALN

[5] = target: Phosphatidylinositol 4,5-bisphosphate 3-kinase catalytic subunit alpha isoform (Homo sapiens) (UniProt P42336); settings: at 1 µM
[6] = target: T2, Phosphatidylinositol 4,5-bisphosphate 3-kinase catalytic subunit delta isoform (Homo sapiens) (UniProt O00329); settings: at 0.1 µM
T2 sequence (whole entry): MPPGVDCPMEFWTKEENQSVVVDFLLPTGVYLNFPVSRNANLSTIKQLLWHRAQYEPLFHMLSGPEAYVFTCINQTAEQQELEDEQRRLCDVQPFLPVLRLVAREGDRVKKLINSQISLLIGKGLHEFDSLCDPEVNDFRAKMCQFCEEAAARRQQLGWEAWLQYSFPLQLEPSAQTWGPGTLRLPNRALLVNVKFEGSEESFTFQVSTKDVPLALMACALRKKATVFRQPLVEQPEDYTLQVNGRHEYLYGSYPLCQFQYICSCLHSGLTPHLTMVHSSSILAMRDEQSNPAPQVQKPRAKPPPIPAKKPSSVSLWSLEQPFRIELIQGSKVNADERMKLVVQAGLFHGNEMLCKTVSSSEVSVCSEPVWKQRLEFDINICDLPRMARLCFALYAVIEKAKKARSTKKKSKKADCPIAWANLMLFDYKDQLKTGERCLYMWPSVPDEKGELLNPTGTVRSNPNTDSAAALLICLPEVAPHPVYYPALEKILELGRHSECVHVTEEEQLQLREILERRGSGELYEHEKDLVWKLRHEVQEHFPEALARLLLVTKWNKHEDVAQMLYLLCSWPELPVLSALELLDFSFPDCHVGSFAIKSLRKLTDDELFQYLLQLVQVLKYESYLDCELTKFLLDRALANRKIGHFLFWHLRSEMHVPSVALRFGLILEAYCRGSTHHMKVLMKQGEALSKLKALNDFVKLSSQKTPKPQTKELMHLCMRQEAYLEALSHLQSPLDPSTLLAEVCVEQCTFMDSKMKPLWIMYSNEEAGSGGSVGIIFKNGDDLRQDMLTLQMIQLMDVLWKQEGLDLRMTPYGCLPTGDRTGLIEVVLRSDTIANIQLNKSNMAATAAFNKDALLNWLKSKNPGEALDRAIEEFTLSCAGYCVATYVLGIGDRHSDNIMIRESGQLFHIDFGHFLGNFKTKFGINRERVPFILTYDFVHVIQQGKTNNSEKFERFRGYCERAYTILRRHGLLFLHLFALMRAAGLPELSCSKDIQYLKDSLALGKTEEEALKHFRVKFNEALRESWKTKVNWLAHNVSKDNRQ

[7] = target: T2, Phosphatidylinositol 4,5-bisphosphate 3-kinase catalytic subunit delta isoform (Homo sapiens); settings: at 1 µM
[8] = target: Phosphatidylinositol 4-kinase beta (Homo sapiens) (UniProt Q9UBF8); settings: at 0.1 µM
Chain of Phosphatidylinositol 4-kinase beta (Homo sapiens) (Q9UBF8 2-816 limits assumed): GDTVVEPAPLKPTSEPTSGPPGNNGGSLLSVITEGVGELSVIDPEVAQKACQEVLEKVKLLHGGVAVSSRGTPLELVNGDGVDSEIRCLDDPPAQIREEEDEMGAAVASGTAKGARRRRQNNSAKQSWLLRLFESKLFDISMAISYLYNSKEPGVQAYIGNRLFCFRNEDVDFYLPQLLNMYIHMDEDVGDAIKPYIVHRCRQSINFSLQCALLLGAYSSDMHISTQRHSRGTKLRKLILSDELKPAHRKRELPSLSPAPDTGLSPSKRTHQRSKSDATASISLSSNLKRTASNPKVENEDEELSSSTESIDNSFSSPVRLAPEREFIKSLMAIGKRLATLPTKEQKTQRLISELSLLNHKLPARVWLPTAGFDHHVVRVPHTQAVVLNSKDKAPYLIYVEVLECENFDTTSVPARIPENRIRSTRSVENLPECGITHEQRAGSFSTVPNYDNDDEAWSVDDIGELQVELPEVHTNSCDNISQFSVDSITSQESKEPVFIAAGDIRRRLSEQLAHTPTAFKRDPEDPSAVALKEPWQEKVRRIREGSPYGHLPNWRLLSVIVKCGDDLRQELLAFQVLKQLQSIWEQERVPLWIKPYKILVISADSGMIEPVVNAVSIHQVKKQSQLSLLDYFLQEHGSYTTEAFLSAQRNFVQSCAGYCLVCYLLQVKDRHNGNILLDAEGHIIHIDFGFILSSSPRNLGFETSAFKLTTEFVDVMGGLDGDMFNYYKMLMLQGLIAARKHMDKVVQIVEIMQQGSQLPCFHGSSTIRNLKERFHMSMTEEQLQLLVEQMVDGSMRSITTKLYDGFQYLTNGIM

[9] = target: Phosphatidylinositol 4-kinase beta (Homo sapiens) (UniProt Q9UBF8); settings: at 1 µM
[10] = target: Sphingosine kinase 1 (Homo sapiens) (UniProt Q9NYA1); settings: at 0.1 µM
Chain of Sphingosine kinase 1 (Homo sapiens) (Q9NYA1 whole entry): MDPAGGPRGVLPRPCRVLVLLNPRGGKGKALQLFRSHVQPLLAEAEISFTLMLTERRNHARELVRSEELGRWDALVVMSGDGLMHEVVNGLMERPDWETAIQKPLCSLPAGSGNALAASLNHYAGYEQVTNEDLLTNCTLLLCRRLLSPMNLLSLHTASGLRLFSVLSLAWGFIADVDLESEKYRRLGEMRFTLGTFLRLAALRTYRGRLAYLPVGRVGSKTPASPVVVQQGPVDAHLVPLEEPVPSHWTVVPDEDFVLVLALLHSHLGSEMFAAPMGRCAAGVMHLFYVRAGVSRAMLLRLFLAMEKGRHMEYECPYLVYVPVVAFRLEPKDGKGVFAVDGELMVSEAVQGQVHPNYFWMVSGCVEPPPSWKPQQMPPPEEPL

[11] = target: Sphingosine kinase 1 (Homo sapiens) (UniProt Q9NYA1); settings: at 1 µM
[12] = target: T3, Sphingosine kinase 2 (Homo sapiens) (UniProt Q9NRA0); settings: at 0.1 µM
T3 sequence (whole entry): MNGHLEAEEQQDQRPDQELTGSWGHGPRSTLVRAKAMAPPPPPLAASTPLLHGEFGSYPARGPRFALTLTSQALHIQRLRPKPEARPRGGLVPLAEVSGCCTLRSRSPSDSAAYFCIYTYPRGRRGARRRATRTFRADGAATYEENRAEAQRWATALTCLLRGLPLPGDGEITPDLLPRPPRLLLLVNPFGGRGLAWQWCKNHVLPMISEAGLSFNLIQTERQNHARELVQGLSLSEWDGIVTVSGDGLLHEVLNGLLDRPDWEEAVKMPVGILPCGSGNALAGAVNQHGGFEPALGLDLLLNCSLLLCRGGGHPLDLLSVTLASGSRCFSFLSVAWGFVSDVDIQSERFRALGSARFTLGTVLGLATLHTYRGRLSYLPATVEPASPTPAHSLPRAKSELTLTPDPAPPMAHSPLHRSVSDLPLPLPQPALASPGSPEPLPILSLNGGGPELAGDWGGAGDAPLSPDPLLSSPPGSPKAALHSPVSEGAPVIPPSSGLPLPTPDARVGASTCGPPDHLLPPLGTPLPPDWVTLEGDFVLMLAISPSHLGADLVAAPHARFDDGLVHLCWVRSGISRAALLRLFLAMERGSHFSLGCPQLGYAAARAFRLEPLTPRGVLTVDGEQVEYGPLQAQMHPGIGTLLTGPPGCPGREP

[13] = target: T3, Sphingosine kinase 2 (Homo sapiens); settings: at 1 µM
[14] = target: Casein kinase II subunit alpha (Homo sapiens) (UniProt P68400); settings: at 0.1 µM
Chain of Casein kinase II subunit alpha (Homo sapiens) (P68400 whole entry, looked up): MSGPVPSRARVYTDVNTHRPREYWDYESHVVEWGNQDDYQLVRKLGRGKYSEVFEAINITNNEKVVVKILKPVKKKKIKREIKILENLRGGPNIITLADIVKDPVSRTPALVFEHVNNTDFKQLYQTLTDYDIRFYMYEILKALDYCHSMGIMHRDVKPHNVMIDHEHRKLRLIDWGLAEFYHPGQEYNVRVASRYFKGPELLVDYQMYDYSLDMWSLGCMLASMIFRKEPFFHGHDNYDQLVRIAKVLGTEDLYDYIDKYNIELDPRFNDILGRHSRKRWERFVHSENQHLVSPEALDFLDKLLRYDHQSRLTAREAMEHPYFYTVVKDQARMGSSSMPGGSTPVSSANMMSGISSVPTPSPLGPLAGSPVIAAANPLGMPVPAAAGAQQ

[15] = target: Casein kinase II subunit alpha (Homo sapiens) (UniProt P68400); settings: at 1 µM
[16] = target: T4, Inhibitor of nuclear factor kappa-B kinase subunit alpha (Homo sapiens) (UniProt O15111); settings: at 0.1 µM
T4 sequence (whole entry): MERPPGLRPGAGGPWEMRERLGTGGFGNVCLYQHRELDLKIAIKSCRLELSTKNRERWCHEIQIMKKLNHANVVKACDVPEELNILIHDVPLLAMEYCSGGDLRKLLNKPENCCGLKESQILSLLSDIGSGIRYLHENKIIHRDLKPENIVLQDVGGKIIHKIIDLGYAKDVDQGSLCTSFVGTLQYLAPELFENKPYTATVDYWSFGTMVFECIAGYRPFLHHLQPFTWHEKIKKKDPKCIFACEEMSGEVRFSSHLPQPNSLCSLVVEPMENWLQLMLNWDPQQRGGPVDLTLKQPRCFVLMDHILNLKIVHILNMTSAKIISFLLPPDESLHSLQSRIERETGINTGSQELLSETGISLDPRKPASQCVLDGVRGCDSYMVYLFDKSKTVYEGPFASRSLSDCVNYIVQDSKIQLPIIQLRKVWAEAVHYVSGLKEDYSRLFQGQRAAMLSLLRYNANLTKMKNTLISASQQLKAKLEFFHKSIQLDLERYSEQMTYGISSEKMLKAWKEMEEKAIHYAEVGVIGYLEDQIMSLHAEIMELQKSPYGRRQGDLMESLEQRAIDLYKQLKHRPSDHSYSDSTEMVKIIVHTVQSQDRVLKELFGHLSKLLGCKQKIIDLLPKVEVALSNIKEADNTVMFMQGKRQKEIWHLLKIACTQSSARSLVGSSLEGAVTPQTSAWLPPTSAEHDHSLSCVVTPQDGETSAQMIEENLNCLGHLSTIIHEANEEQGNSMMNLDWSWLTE

[17] = target: T4, Inhibitor of nuclear factor kappa-B kinase subunit alpha (Homo sapiens); settings: at 1 µM
[18] = target: T5, Inhibitor of nuclear factor kappa-B kinase subunit beta (Homo sapiens) (UniProt O14920); settings: at 0.1 µM
T5 sequence (whole entry): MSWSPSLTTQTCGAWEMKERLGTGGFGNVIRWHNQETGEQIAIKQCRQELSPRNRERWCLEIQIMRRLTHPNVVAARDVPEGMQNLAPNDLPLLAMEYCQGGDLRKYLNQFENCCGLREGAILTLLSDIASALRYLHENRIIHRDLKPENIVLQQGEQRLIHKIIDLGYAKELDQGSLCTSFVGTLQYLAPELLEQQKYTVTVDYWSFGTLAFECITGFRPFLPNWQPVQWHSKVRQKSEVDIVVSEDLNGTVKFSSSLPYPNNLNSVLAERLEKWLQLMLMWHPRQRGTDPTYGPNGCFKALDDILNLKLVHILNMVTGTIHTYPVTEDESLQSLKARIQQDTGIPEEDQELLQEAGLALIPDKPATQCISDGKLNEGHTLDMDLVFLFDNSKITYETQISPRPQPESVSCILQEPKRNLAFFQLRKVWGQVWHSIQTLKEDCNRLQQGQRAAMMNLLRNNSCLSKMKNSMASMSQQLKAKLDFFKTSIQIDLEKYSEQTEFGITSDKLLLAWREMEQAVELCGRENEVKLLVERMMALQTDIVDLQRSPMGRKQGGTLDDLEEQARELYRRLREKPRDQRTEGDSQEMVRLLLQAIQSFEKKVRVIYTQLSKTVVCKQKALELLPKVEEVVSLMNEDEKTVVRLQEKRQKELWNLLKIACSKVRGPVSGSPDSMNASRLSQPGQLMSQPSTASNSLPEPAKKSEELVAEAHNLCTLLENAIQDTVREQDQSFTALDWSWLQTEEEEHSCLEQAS

[19] = target: T5, Inhibitor of nuclear factor kappa-B kinase subunit beta (Homo sapiens); settings: at 1 µM
[20] = target: T6, Inhibitor of nuclear factor kappa-B kinase subunit epsilon (Homo sapiens) (UniProt Q14164); settings: at 0.1 µM;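 note: mean inhibition of IKKε reported, from the GSK PKIS dataset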
T6 sequence (whole entry): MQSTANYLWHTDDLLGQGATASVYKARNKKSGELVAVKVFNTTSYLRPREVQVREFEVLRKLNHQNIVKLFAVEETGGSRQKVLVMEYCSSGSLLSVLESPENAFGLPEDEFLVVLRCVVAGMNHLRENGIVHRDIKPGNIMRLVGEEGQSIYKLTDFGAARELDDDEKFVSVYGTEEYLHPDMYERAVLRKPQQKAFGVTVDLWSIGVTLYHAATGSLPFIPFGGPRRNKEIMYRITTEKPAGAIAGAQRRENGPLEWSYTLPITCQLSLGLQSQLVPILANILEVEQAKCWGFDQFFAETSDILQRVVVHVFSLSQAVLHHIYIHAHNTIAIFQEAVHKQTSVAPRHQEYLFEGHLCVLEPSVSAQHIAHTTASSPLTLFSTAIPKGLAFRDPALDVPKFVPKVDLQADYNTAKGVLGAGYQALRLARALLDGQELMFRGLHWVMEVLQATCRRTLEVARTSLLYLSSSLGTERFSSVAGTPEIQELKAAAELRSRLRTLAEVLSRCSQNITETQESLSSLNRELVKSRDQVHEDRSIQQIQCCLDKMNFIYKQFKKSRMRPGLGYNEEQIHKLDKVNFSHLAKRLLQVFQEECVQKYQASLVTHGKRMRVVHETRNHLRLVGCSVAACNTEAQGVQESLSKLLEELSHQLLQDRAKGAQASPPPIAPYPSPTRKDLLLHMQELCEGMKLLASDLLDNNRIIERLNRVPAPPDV

Row | SMILES | inhibition [1] [%] | inhibition [2] [%] | inhibition [3] [%] | inhibition [4] [%] | inhibition [5] [%] | inhibition [6] [%] | inhibition [7] [%] | inhibition [8] [%] | inhibition [9] [%] | inhibition [10] [%] | inhibition [11] [%] | inhibition [12] [%] | inhibition [13] [%] | inhibition [14] [%] | inhibition [15] [%] | inhibition [16] [%] | inhibition [17] [%] | inhibition [18] [%] | inhibition [19] [%] | inhibition [20] [%]
1 | CC(C)c1ccc2c(c1)NC(=O)/C2=N/Nc1ccc(S(N)(=O)=O)cc1 | 0.63 | -0.89 | -0.94 | 0.32 | 1.8 | 0.64 | 0.71 | 0.05 | 0.24 | 0 | -1.85 | 0.61 | 1.73 | 4.26 | 0.39 | -1.84 | -4.08 | 1.01 | 0.14 | -1.18
2 | NS(=O)(=O)c1ccc(-c2cc3ccncc3cc2OCc2ccccc2)cc1 | 2.36 | -1.87 | 0.04 | 3.71 | 4.7 | 1.97 | 2.98 | 3.31 | 0.15 | 1.82 | -2.02 | -0.23 | 1 | 5.15 | 12.6 | 0.99 | 8.71 | 8.26 | 21.9 | 5.72
3 | COc1cccc(-n2ncc3c(N/N=C/c4ccc(S(C)(=O)=O)cc4)ncnc32)c1 | 2.32 | -0.76 | 0.02 | 1.3 | 1.54 | 1 | 2.43 | -0.72 | -2.28 | -1.72 | 10.4 | 2.7 | -2.05 | 23.1 | 39.1 | -1.85 | -0.62 | -1.48 | -0.15 | 1.8
